Where a name gives a salt, the structure may show the parent alone. In all, about 2,600 compounds were measured (“MBP+ mature oligodendrocyte number relative to DMSO vehicle control”: median about -0.34, highest 2% from about 13 on). The entries come from a sample that favours the highest values as a whole.
Each molecule was assayed on jimpy (Plp1 jimpy) mouse iPSC-derived oligodendrocyte progenitor cells (assay: MBP+ mature oligodendrocyte number relative to DMSO vehicle control (SDs above negative control mean); higher = more surviving jimpy oligodendrocytes (rescue)). Conditions: 10 µM; 3 days.
Procedure: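 Primary phenotypic screen of >3,000 bioactive compounds (Selleck L1700 and Sigma LO1280 libraries) at a single dose of 10 µM. Compounds were added to jimpy (Plp1 mutant) mouse iPSC-derived OPCs at the start of thyroid hormone-induced oligodendrocyte differentiation, one well per compound in 384-well plates. After 3 days cells were stained for MBP, Sox10 and DAPI and imaged with an Operetta system. MBP+ oligodendrocyte number and total cell number were expressed as the number of SDs above the mean of the DMSO negative control on the same plate (n=16 control wells per plate). Hits were defined as >=4 SD for oligodendrocytes and >=2 SD for total cells.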
`OC1CCCCC1N1CCC(c2ccccc2)CC1` (racemic) [(±)-Vesamicol hydrochloride] was tested, and the “MBP+ mature oligodendrocyte number” value was 15.7.
`CC(N)Cc1cccc(C(F)(F)F)c1` (single isomer, unassigned; (+)) [(+)-Norfenfluramine hydrochloride] was tested, and the “MBP+ mature oligodendrocyte number” value was 0.753.
`CCS(=O)(=O)Nc1cccc(C(=C2CCCCC2)c2cnc[nH]2)c1` was tested, and the “MBP+ mature oligodendrocyte number” value was 2.51.
In the case of `CC(=O)OCC1=C(C(=O)[O-])N2C(=O)[C@@H](NC(=O)CCC[C@@H](N)C(=O)[O-])[C@H]2SC1.[Zn+2]` [Cephalosporin C zinc salt], the “MBP+ mature oligodendrocyte number” value is reported as -0.943.
With `C[N+]1(C)[C@@H]2CC(OC(=O)[C@H](CO)c3ccccc3)C[C@H]1[C@@H]1O[C@@H]12` (single isomer, unassigned; (-)) [(-)-Scopolamine methyl nitrate] the “MBP+ mature oligodendrocyte number” value was 0.539.
For `CN1CC[C@]2(CCN3CCc4c(oc5ccccc45)[C@@H]3C2)N(C)C1=O`, the “MBP+ mature oligodendrocyte number” value was 1.72.
With `CCCC[N+]1(C)[C@@H]2C[C@@H](OC(=O)[C@H](CO)c3ccccc3)C[C@H]1[C@@H]1O[C@@H]12` (single isomer, unassigned; (-)) [(-)-Scopolamine,n-Butyl-, bromide] the “MBP+ mature oligodendrocyte number” value was -0.925.
With `NC(=O)c1ccc(OCC(O)CN2CC=C(c3ccc(F)cc3)CC2)cc1` (stereo not given) the “MBP+ mature oligodendrocyte number” value was 13.9.
With `CO[C@H]1CC[C@@H](O[C@H]2C[C@H]([C@]3(C)CC[C@]4(C[C@H](O)[C@@H](C)[C@@H]([C@@H](C)/C=C(\C)C(=O)[C@H](C)C[C@H](C)C(=O)O)O4)O3)O[C@]3(O[C@@H]([C@H]4O[C@@](O)(CO)[C@H](C)C[C@@H]4C)C[C@@H]3C)[C@@H]2C)O[C@@H]1C` [Nanchangmycin] the “MBP+ mature oligodendrocyte number” value was less than -6.7.
With `COc1ccc2c(c1OC)C(=O)OC2C1c2cc3c(cc2CCN1C)OCO3` (single isomer, unassigned; (+)) [(+)-Hydrastine] the “MBP+ mature oligodendrocyte number” value was 1.13.
In the case of `CC(C)Oc1cccnc1N(C)C1CCN(Cc2ccccc2)CC1`, the “MBP+ mature oligodendrocyte number” value is reported as 19.1.
In the case of `CN1CC[C@@]2(C)c3cc(O)ccc3N(C)C12` (single isomer, unassigned; (-)) [(-)-Eseroline fumarate], the “MBP+ mature oligodendrocyte number” value is reported as -1.28.
`N[C@]1(C(=O)O)CC[C@H](C(=O)O)C1` (racemic) [trans-(±)-ACPD] was tested, and the “MBP+ mature oligodendrocyte number” value was 0.981.
In the case of `Cc1ccc2c(c1)C1(CCN(CCc3nc(-c4ccccc4)oc3C)CC1)OC(=O)N2`, the “MBP+ mature oligodendrocyte number” value is reported as -2.6.
For `COc1ccc2[nH]c3c(c2c1)CCNC3` [6-Methoxy-1,2,3,4-tetrahydro-9H-pyrido[3,4b] indole], the “MBP+ mature oligodendrocyte number” value was -0.315.

— the supplement of paper PMC6135742
